This note sets out measurements from PubChem BioAssay (NCATS).

Records with an inconclusive call do not appear. Active and inactive are the calls of the source. Unless noted, calls come from the whole dose curve; as a rule, active = well fitted curve in the direction sought with a large enough effect; inconclusive = small, poorly fitted or top-dose-only effect, or another doubt; inactive = no such curve, though single readings can be large; an effect the other way counts as inactive or inconclusive.

Assay [1] can be described thus: Confirmatory qHTS for small molecule stabilizers of the endoplasmic reticulum resident proteome: Secreted ER Calcium Modulated Protein (SERCaMP) assay (AID 1508628). Note: potency is the fitted concentration of half-maximal effect; nearly all actives have a fitted effect of over 40% in size. In outline:
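SH-SY5Y cells stably expressing GLuc-SERCaMP, treated 16 h with compound (primary 1.53, 7.67, 38.3 uM; confirmation 11 concentrations, up to 76.6 uM), then 100 nM thapsigargin for 4 h. Secreted Gaussia luciferase in medium read by coelenterazine luminescence.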

Assay [2] is described as follows: Cell Viability qHTS for small molecule stabilizers of the endoplasmic reticulum resident proteome (AID 1508629).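 Note: human SH-SY5Y neuroblastoma cells carrying the GLuc-SERCaMP reporter; compound exposure about 46 h in total before the viability read; % is set by controls: 0 for no effect and ±100 for the full control effect.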 The note with it: cell viability counter-screen, 100 nM thapsigargin for final 4 h.
Assay [3] addresses Lysosomal acid glucosylceramidase (Homo sapiens) (UniProt P04062). Kind of assay: Glucocerebrosidase-p2 (AID 348; in the data active = potency below about 10 µM; note: potency is the fitted concentration of half-maximal effect). The note with it: purified GBA, blue fluorogenic substrate, 40 min. The method in brief: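 Compounds titrated from 0.6 nM upwards against 0.2 nM enzyme in pH 5.9 citric acid/KH2PO4, taurocholate, tween-20; blue fluorogenic substrate 80 uM, 40 min room temperature, stopped and read Ex 365/Em 440 for AC50.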

A short description of assay [4]: NFAT Signaling Pathway (AID 444; active = well fitted curve in either direction with a large enough effect, not every such curve was filed as active;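 note: carbachol stimulus at about its EC50 of 1 µM final; % is set by controls: 0 for no effect and ±100 for the full control effect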). The settings on record: Jurkat NFAT-bla M1, carbachol, beta-lactamase ratio, 5 h; at 7.69 µM (top of the series) unless noted. In outline:
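Jurkat cells carrying an NFAT-driven β-lactamase reporter and co-transfected muscarinic M1 receptor were treated with compound plus carbachol (1 uM final, an EC50 level) for 5 h at 37 °C. CCF4 loading followed for 1 h at RT; 460/530 nm ratio gave %activity.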

For assay [5], the target named is Glucocorticoid receptor (Homo sapiens) (UniProt P04150). Kind of assay: GR-GFP Redistribution (AID 450;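 active = compounds whose dose series gives a full or clear partial fitted curve of increased nuclear translocation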; note: potency is the fitted concentration of half-maximal effect). The settings on record: U2OS GR-GFP nuclear translocation, laser cytometry, 2 h.
For assay [6] the target is unchanged. The assay is described as follows: GR-EFC Redistribution (AID 451; calls by dose curve; note: potency is the fitted concentration of half-maximal effect). The note with it: CHO-K1 GR-EFC translocation, beta-gal luminescence, 2 h. In outline:
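CHO-K1 cells stably expressing nuclear-localized β-gal enzyme acceptor and GR fused C-terminally to the enzyme donor fragment; ligand-driven nuclear translocation restores β-gal by complementation. Compounds titrated up to 46 uM final, 2 h at 37 °C; luminescence read.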

Assay [7] deals with Mitogen-activated protein kinase 10 (Mus musculus) (UniProt Q61831). Kind of assay: JNK3 AlphaScreen Assay (AID 530; active = well fitted curve in either direction with a large enough effect, not every such curve was filed as active;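 note: kinase came from lysate of stimulated human HepG2 cells; signal reports phosphorylation of biotinylated GST-cJun 1-79 at Ser73 with 10 µM ATP; % is set by controls: 0 for no effect and ±100 for the full control effect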). In outline:
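Inhibitors reduce antibody binding to phosphorylated biotin-cJun, lowering AlphaScreen luminescence. Lysates from HepG2 cells pre-activated by IL-1beta plus TNF-alpha supplied JNK3; compounds were titrated.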

Assay [8] addresses 3',5'-cyclic-AMP phosphodiesterase 4B (Homo sapiens) (UniProt Q07343). Kind of assay: qHTS Assay for Inhibitors of PDE-IV (AID 607; active = well fitted activation curve with a large enough effect in the main read-out, with a control signal flat, not every such curve was filed as active; note: % of control where 0% means no effect). The method in brief: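 ACTOne HEK293 cells carry a modified cAMP-gated CNG channel and express endogenous PDE4; plated 1000 cells/well, compounds up to 22.9 uM final. Membrane-potential dye fluorescence (ex 535/em 590) was read; parental cells received 10 uM forskolin + 100 uM RO 20-1724.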

The target of assay [9] is Cytochrome P450 2C9 (Homo sapiens) (UniProt P11712). The assay is described as follows: qHTS Assay for Inhibitors and Substrates of Cytochrome P450 2C9 (AID 883). Note: potency is the fitted concentration of half-maximal effect; nearly all actives have a fitted effect of over 60% in size. In outline: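 CYP2C9 deoxyluciferin hydroxylation, 37C, 60 min with NADPH regeneration; 10nM enzyme, 100uM Luciferin-H (KM). Glo detection reagent stopped reaction; luminescence normalized to sulphaphenazole (57uM) full inhibition.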

Assay [10] deals with Cytochrome P450 3A4 (Homo sapiens) (UniProt P08684). Kind of assay: qHTS Assay for Activators of Cytochrome P450 3A4 (AID 885). Note: nearly all actives have a fitted effect of over 65% in size. The method in brief:
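20nM CYP3A4 + 25uM Luciferin-PPXE (=KM), 200mM KPO4; cpd 10 min RT; NADPH regen, 60 min RT; stop w/ detection buffer, 20 min; luminescence. Normalized to 57 uM ketoconazole.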

The target of assay [11] is Cytochrome P450 2C19 (Homo sapiens) (UniProt P33261). Kind of assay: qHTS Assay for Inhibitors and Substrates of Cytochrome P450 2C19 (AID 899). Note: potency is the fitted concentration of half-maximal effect; nearly all actives have a fitted effect of over 60% in size. The method in brief:
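In 50mM KPO4, the reaction held 5nM enzyme and KM-level (10uM) Luciferin-H EGE; it ran 60 min at 37C after NADPH regeneration and a 10 min compound preincubation. Luminescence values were scaled to 57uM ketoconazole as complete inhibition.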

Assay [12] can be described thus: AP1 Signaling Pathway (AID 357; active = well fitted curve in either direction with a large enough effect, not every such curve was filed as active; note: % is set by controls: 0 for no effect and ±100 for the full control effect). The note with it: ME-180 AP-1-bla reporter, EGF-induced, beta-lactamase ratio, 5 h; at 7.69 µM (top of the series) unless noted. In outline: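 Read-out was the 460nm/530nm emission ratio (excitation 405nm) after CCF4 loading for 2.5 hours at room temperature. Cells carried an AP-1-driven beta-lactamase reporter, were stimulated with EC50 EGF plus compound for 5 hours, and AC50 values came from titrations.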

Assay [13] deals with Cytochrome P450 1A2 (Homo sapiens) (UniProt P05177). Kind of assay: p450-cyp1a2 (AID 410; calls by dose curve; note: potency is the fitted concentration of half-maximal effect). In outline: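 Luminescent readout of luciferin formed from Luciferin-ME by human CYP1A2; data normalized against complete inhibition by 57 uM furafylline. Enzyme 20nM, substrate 100uM at Km, 100mM KPO4 buffer, 60 min reaction at room temperature.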
Assay [14] is described as follows: Stat Signaling Pathway (AID 446; active = well fitted curve in either direction with a large enough effect, not every such curve was filed as active). The note with it: ME-180 SIE beta-lactamase reporter, IL-6 stimulated, 5 h; at 7.69 µM (top of the series) unless noted. The method in brief: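 ME-180 SIE-bla cells; overnight plating; cpd + IL-6 40 pM, 5 h, 37 C; LiveBLAzer 2.5 h RT; 460/530 nm emission ratio. Normalized to 300 pM IL-6 and 125 nM JAK inhibitor controls.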
The nature of assay [15]: Confirmation and Secondary Assay for Modulators of Hemoglobin Beta Chain Splicing at IVS2 654 locus (AID 910).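 Note: per-well total GFP intensity by laser scanning cytometry after 2-day treatment; % of control where 0% means no effect.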 In outline:
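HeLa cells stably carrying EGFP interrupted by mutant beta-globin IVS2-654 intron (CMV-driven) were treated with compound for 2 days at 37C; corrected splicing was scored as total peak GFP intensity per well (488 nm excitation, 500-520 nm emission).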

Assay [16] is described as follows: Confirmation and Secondary Assay for Modulators of Hemoglobin Beta Chain Splicing at IVS2 705 locus (AID 930).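 Note: HeLa cells stably expressing the EGFP-705 splicing reporter; GFP fluorescence per well restored by corrected splicing of the IVS2-705 intron in EGFP; % of control where 0% means no effect.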 In outline:
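Stable HeLa line with EGFP disrupted by mutant beta-globin intron 2 (705). Overnight attachment, then 2 days of compound at 37C, 5% CO2. Signal: peak GFP intensity summed over objects 5-250 µm.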

Assay [17] can be described thus: qHTS Assay for Lipid Storage Modulators (AID 1519; calls by dose curve). The settings on record: Drosophila S3 cells, BODIPY lipid droplet/cell ratio, laser cytometry, cells loaded with oleic acid. The method in brief: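 Cells seeded at 5,000 per well were treated with compounds over a concentration series and loaded with oleic acid (400 uM, as added). Lipid droplet fluorescence (488 nm excitation, 500-530 nm channel) was read by laser-scanning cytometry and normalized to 20 uM Triacsin C.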

In assay [18] the target is Ubiquitin carboxyl-terminal hydrolase 1 (Homo sapiens) (UniProt O94782). The assay is described as follows: Inhibitors of USP1/UAF1: Pilot qHTS (AID 504865).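 Note: rhodamine fluorescence freed from ubiquitin-rhodamine substrate followed over time; top concentration of the series differs between compounds; % is set by controls: 0 for no effect and ±100 for the full control effect; nearly all actives have a fitted effect of over 35% in size.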 In outline:
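Deubiquitinase activity followed as kinetic rhodamine fluorescence release from 150 nM Ub-Rho. 1 nM USP1/UAF1 with compound, after 15 min room-temperature preincubation, in HEPES pH 7.8 buffer containing TCEP, EDTA, BSA and Tween-20.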

Assay [19] is described as follows: Primary qHTS for small molecule stabilizers of the endoplasmic reticulum resident proteome: Secreted ER Calcium Modulated Protein (SERCaMP) assay (AID 1508630). Note: % is set by controls: 0 for no effect and ±100 for the full control effect. In outline:
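GLuc-SERCaMP-expressing SH-SY5Y cells, pretreated 16 h with compound, are challenged with thapsigargin to empty ER calcium stores; after 4 h, coelenterazine is added directly to the medium and luminescence is imaged.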

Glucocorticoid receptor (Homo sapiens), sequence (P04150 whole entry, looked up): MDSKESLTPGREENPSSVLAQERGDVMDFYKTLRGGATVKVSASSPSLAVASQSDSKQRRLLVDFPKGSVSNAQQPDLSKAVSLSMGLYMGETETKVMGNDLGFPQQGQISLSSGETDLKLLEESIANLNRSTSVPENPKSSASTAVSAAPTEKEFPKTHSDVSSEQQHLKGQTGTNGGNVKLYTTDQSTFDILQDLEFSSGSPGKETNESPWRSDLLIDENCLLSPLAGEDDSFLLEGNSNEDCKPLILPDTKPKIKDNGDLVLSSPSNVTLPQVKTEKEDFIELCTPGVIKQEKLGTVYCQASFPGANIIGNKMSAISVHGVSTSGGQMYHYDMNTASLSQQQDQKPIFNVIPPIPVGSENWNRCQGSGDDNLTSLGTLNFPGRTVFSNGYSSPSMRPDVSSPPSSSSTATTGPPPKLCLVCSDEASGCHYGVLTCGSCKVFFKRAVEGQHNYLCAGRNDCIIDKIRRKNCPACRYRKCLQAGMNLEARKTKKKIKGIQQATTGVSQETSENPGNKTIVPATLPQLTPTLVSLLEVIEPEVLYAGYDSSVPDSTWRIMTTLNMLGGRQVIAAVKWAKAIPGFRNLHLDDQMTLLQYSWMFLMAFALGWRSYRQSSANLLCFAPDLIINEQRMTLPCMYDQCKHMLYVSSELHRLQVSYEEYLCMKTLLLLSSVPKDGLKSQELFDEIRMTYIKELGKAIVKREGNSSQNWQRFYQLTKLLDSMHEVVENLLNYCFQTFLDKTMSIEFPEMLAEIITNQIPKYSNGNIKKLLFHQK
3',5'-cyclic-AMP phosphodiesterase 4B (Homo sapiens), sequence (Q07343 whole entry, looked up): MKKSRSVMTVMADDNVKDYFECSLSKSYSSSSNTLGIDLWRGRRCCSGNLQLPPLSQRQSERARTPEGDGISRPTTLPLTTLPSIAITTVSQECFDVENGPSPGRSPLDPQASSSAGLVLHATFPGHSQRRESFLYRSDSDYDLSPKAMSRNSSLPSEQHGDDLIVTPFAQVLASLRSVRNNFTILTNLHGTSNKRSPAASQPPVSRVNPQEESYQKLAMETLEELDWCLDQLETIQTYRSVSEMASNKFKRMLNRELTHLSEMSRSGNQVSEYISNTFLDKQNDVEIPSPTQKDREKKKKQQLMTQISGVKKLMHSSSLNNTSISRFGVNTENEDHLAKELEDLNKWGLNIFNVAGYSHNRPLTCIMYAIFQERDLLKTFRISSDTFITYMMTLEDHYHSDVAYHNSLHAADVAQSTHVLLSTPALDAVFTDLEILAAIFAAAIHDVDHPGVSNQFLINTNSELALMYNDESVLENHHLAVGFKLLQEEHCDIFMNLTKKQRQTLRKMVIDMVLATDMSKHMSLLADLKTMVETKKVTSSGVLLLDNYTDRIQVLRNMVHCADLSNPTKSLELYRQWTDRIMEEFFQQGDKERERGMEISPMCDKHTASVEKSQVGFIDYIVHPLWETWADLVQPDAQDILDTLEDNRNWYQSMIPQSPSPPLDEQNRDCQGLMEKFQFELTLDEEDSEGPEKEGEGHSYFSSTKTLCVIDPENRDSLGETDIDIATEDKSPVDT
Lysosomal acid glucosylceramidase (Homo sapiens), sequence (P04062 whole entry, looked up): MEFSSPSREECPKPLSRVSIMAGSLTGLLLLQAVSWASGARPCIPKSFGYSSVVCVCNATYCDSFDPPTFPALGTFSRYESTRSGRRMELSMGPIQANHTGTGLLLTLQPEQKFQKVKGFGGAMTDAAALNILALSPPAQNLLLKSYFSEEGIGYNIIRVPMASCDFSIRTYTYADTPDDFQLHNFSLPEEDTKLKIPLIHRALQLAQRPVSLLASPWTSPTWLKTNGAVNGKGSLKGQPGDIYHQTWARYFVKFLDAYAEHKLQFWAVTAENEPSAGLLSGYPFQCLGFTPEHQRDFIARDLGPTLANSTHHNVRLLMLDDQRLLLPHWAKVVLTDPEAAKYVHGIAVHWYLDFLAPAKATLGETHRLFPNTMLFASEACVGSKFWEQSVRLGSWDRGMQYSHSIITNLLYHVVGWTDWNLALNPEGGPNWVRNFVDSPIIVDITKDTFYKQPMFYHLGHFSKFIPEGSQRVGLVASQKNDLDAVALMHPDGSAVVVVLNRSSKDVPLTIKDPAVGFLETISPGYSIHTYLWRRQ
Cytochrome P450 3A4 (Homo sapiens), sequence (P08684 whole entry, looked up): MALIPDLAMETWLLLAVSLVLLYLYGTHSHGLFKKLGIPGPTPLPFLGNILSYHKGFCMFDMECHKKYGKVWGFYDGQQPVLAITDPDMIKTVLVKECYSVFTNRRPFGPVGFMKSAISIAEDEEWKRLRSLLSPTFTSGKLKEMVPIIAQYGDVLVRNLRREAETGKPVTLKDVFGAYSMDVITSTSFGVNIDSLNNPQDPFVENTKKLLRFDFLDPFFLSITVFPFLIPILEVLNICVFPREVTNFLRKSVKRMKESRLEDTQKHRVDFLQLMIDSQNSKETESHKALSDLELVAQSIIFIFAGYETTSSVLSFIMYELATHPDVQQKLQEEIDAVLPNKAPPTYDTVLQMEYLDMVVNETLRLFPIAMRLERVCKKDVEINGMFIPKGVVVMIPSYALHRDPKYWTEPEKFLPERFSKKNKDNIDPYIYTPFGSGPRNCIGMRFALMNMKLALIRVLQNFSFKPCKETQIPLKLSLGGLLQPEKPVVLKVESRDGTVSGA
Cytochrome P450 2C9 (Homo sapiens), sequence (P11712 whole entry, looked up): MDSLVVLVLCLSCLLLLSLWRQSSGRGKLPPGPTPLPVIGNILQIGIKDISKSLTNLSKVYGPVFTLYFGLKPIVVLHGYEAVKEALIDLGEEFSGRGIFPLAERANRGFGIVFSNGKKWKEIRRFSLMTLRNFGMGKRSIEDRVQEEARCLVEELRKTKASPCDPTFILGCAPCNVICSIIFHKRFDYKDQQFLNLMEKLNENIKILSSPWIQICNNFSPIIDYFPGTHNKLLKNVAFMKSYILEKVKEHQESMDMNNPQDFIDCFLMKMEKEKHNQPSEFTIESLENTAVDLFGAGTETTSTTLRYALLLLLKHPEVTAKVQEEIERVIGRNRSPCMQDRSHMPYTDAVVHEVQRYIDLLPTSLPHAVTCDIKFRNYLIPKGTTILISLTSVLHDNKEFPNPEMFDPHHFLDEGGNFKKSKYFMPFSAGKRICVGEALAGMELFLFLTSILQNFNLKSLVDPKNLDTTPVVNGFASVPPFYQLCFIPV
Cytochrome P450 1A2 (Homo sapiens), sequence (P05177 whole entry, looked up): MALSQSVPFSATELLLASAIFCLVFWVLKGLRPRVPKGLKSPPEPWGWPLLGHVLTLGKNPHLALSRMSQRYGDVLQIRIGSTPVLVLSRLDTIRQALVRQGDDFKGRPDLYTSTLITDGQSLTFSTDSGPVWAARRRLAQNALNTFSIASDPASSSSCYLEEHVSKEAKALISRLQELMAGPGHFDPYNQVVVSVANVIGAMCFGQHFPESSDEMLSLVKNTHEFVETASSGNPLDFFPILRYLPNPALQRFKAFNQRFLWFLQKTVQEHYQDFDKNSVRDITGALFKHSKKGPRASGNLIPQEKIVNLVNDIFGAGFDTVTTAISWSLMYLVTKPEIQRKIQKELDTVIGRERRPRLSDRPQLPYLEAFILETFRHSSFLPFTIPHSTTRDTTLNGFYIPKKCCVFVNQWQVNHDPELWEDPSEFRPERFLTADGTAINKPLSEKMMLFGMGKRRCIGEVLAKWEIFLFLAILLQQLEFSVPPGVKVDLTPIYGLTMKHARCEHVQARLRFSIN
Ubiquitin carboxyl-terminal hydrolase 1 (Homo sapiens), sequence (O94782 whole entry, looked up): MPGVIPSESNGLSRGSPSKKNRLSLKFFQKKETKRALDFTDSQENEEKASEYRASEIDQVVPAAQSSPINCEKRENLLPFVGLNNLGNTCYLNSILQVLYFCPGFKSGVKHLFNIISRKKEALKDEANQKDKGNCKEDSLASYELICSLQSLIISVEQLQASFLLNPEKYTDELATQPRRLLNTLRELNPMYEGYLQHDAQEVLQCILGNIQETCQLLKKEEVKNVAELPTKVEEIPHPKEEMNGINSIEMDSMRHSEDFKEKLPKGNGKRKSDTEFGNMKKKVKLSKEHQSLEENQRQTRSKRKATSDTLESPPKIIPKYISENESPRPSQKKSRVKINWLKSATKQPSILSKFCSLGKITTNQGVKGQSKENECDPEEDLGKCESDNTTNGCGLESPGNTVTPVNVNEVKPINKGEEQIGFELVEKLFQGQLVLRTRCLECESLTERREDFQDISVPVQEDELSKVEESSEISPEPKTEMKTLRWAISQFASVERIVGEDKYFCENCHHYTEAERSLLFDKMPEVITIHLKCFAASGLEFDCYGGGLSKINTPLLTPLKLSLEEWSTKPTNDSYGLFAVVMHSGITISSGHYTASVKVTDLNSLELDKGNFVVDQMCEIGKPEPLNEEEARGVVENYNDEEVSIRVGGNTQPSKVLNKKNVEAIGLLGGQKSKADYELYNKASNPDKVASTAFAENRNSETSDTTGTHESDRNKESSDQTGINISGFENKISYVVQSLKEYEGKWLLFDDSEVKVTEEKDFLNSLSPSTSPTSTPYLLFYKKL
Cytochrome P450 2C19 (Homo sapiens), sequence (P33261 whole entry, looked up): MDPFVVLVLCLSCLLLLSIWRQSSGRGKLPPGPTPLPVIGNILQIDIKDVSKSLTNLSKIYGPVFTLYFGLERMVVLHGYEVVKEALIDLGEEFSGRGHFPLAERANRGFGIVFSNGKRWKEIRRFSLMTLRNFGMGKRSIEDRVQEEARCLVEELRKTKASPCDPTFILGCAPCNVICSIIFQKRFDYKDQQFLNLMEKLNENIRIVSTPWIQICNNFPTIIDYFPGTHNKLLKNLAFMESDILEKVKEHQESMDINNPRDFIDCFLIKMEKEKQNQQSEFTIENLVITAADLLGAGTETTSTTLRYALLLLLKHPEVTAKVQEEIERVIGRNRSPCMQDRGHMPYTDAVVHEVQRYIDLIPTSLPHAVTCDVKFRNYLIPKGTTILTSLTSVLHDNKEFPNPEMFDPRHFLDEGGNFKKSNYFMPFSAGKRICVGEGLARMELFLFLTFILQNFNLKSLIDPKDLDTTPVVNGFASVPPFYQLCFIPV

Turning to `O=C(CCCN1C(=O)c2cccc3cccc(c23)C1=O)N1CCN(Cc2ccc3c(c2)OCO3)CC1`, the Potency in assay [1] is 27.3 µM (active). In addition, the max response in assay [2] was -13.9% (inactive).

On to `N#CCCn1c(=O)c(CCc2ccccc2)nc2cnc(Oc3cccc(Cl)c3)nc21`, for which the Potency was > 11.4 µM (inactive) in assay [3]; > 9.22 µM (inactive) in [5]; > 46 µM (inactive) in [6]; 3.16 µM (active) in assay [9]; 6.31 µM (active) in assay [11]. The activity change, negative = inhibition in assay [4] was -8.5% (inactive). In addition, the compound was called inactive in assay [7]. Also, the Potency entry in [8] and in assay [10] was “inactive” in each case. For the same compound, in assay [2], the max response is 7.03% (inactive).

Consider `N#Cc1cccc(-c2nc(N3CCNCC3)c3ccccc3n2)c1`, for which the Potency in [3] was > 11.4 µM (inactive); in [13], 2.51 µM (active); in assay [5], > 46 µM (inactive); in [6], > 46 µM (inactive); in [1] it was 11.2 µM (active). For the same compound, the figures for the activity change, negative = inhibition in assay [12], in assay [4] and in assay [17] (at 57.5 µM (top of the series)) were 5.75% (inactive), 10.9% (inactive) and 6.61% (inactive), respectively. In addition, in [14], the activity, negative = inhibition was 11.7% (inactive). In addition, the call in assay [7], in assay [15] and in [16] was inactive. The Potency entry in assay [8], in assay [10] and in assay [18] was “inactive” throughout. Moreover, the max response was 6.46% in assay [17] (measured here: cell count channel max response) and 11.8% in assay [17] (measured here: lipid channel max response).

Consider `C/C(N[C@@H]1CSCC1O)=C1/C(=O)CC2[C@@H]1C2(C)C` (stereo partly drawn), for which, in assay [19], the Potency result was “inactive”.

On to `O=C(O)c1c(C(=O)O)c2ccccc2[nH]c1=O`, for which the Potency entry in assay [19] is “inactive”.

For the compound `CC(C)=CCn1cnc2c1c(=O)n(C)c(=O)n2C`, in [19], the Potency entry was “inactive”.

Regarding `COC(=O)N1c2ccccc2C23[C@@H]4CN5CCC[C@]6(CCC12C(O)(C6)C4=O)[C@H]53`, the Potency entry in assay [19] is “inactive”.
